Molecules are shown by their SMILES. The panel holds about 83,000 compounds, 20% with a hit somewhere; the sample as a whole holds those more often.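 Step 1: grow cells in 96-well plates. Step 2: add test compound at a single concentration. Step 3: incubate 48 h. Step 4: record percent growth.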 Active and inactive are the calls of the source. Rule for the calls: active = growth percent below 10; inactive = the rest.

This assay deals with HL-60(TB) leukemia. Kind of assay: NCI-60 one-dose screen, 48 h (100 = growth as untreated, 0 = no growth, -100 = all killed). The settings on record: 10 µM unless noted.
Regarding `C=CCn1c(SCC(=O)Nc2cccc(C(=O)/C=C/c3ccc(Cl)cc3)c2)nc2ccccc2c1=O`, the growth is 103% (inactive). The result for `CCOc1ccc2nc(NC(=O)c3ccc(C(F)(F)F)cc3)sc2c1` reads 93.9% (inactive). The result for `O=C(NNc1nc2cc(F)ccc2n2c(CN3CCCC3)ccc12)c1cnccn1` reads -30.9% (active). The value for `N#C/C(=C\c1ccc2ccccc2c1)C(=O)Nc1sc2c(c1C#N)CCC2` was 103% (inactive).

These data come from PubChem BioAssay (NCI).
